CYP2C9 inh – human CYP2C9 inhibition. CYP2C9 Supersomes, luciferin-H conversion, luminescence. inhibition, % at 5 µM. 20% of 96,000 active. AID 777;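 active means blocking of liver enzyme CYP2C9 beyond about 50% at 5 µM, limit read from the data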
Measles CPE – protection of cells from measles virus. Measles virus-infected cells, CPE protection, absorbance. protection (pct of control), % at 4 µM. 1.5% of 140,000 active. AID 841; in the data active means protection mostly above about 24%, no sharp cut-off; inactive means mostly below about 26%
CYP2C19 act – cytochrome P450 2C19 (human) activation. 96,000 tested, under 10 active. activation factor at 5 µM. P33261. AID 1025. recombinant CYP2C19, luciferin-H EGE luminescence; hits give high values; 0 = fully inhibited enzyme, 1 = untreated enzyme;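 active means activation factor of at least 2 at 5 µM in the primary screen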
Target sequence (P33261 whole entry, looked up): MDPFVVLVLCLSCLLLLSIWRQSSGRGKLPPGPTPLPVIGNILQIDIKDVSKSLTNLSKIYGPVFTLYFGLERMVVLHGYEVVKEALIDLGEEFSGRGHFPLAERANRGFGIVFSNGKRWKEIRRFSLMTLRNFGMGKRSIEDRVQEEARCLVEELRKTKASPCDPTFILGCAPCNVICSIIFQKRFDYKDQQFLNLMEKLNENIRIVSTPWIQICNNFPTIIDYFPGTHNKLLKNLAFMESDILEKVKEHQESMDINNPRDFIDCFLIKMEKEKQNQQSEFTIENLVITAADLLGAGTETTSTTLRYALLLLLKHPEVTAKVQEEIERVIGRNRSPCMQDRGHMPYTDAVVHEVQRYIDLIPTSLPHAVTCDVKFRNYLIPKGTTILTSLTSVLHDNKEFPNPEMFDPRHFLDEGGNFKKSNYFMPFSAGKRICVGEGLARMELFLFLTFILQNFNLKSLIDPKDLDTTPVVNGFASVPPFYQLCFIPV
CYP2C19 inhib – inhibitors of human CYP2C19. 21% of 96,000 active. inhibition, % at 5 µM. AID 778. CYP2C19 Supersomes, luciferin-H EGE luminescence, 30 min. P33261;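 active means CYP2C19 inhibition above a set limit at 5 µM in the primary screen, cut at about 50% in these data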
CYP2C9 activ – CYP2C9 (human) activation. P11712. AID 1024. activation factor at 5 µM. 1.4% of 96,000 active. recombinant CYP2C9, luciferin-H conversion, luminescence; hits give high values; factor 1 = untreated enzyme, 0 = blocked;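 active means activation factor of 2 or more for CYP2C9 at a 5 µM dose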
Numbers stand for hits; – = inactive; · = not tested or not shown. This is a sample that favours compounds with a hit; in the whole collection about 22% have one here.

SMILES	CYP2C9 inh	Measles CPE	CYP2C19 act	CYP2C19 inhib	CYP2C9 activ
CCOP(=O)(c1ccc(N(C)C)cc1)C(O)c1c(Cl)cccc1Cl (centres undefined)	59	–	–	65	–
CCC(=O)Nc1ccc2c(c1)ncn2-c1ccccc1	–	–	–	–	–
O=C(CCNS(=O)(=O)c1cccc2nsnc12)NCCc1ccccc1	–	–	–	52	–
Cc1ncsc1C(=O)NCc1ccc(N2CCCC2=O)cc1	–	–	–	–	–
O=C(NCCc1ccc(F)cc1)c1cccs1	·	–	·	·	·
Cc1ccc(S(=O)(=O)c2c(N)n(CCCO)c3nc4ccccc4nc23)cc1	91.7	–	–	92.4	–
Cc1ccc(C)c(C(=O)COC(=O)c2cc(Cl)nc3ccccc23)c1	·	–	·	·	·
CCCCc1cc(O)c(CCCC)c(O)c1	97	–	–	90	–
COC(=O)C1=C(N)Oc2cc(C)n(CCN3CCOCC3)c(=O)c2C1c1cccnc1 (centres undefined)	–	–	–	71	–
COC(=O)c1sc2ccccc2c1NC(=O)c1cccs1	60.3	–	–	–	–
COC(=O)C1=C(C)N(Cc2ccco2)C(=O)N[C@H]1c1ccc(Br)cc1	·	–	·	·	·
Cc1ccccc1Nc1cccc2nonc12	·	–	·	·	·
CCCCc1[nH]c(=O)c(C#N)c2c1CSC(C)(C)C2	–	–	–	63	–
O=C(CCN1CCc2ccccc2CC1)c1ccc2c(c1)OCCO2	71.1	–	–	55.0	–
Cc1cccc(N2CCN(S(=O)(=O)c3cnc[nH]3)CC2)c1C	96.7	–	–	98.3	–
O=C(Nc1ccccc1)N1N=C(c2ccc(F)cc2)CC1c1ccc(F)cc1 (centres undefined)	·	–	·	·	·
Cc1ccc(C(C(=O)NC2CCCC2)N(Cc2ccco2)C(=O)CCC(=O)Nc2cc(C)on2)cc1 (centres undefined)	·	–	·	·	·
O=C(Nc1ccc(Cl)c(Cl)c1)OCc1cncs1	97	–	–	99	–
COC(C(=O)NC1CC1)c1ccccc1 (centres undefined)	·	–	·	·	·
O=C(CCSCc1cccc(Cl)c1)NCCc1ccc(Cl)cc1	·	–	·	·	·
CC1(C)CC(CC(=O)Nc2nccs2)(c2ccccc2)CCO1 (centres undefined)	·	–	·	·	·
CC(=O)N1CCC(=NNC(=O)c2cccs2)CC1	·	–	·	·	·
Cc1nc2ccc(S(=O)(=O)NC(C(=O)Nc3nccs3)C(C)C)cc2s1 (centres undefined)	–	–	–	–	–
N#Cc1nc(COc2cccc(Cl)c2)oc1N1CCN(c2ccccc2)CC1	57	–	–	–	–
C=C(C)CSc1nncn1/N=C/c1ccc(OC)cc1	55.1	–	–	62.9	–
SMILES	CYP2C9 inh	Measles CPE	CYP2C19 act	CYP2C19 inhib	CYP2C9 activ
Cc1onc(-c2c(F)cccc2Cl)c1C(=O)NCc1cccs1	84.4	–	–	84.6	–
COCCNc1oc(-c2ccccc2Cl)nc1C#N	69.0	–	–	87.5	–
CC1CCCC(C)N1C(=O)CSc1nnc(CSc2ncccn2)n1C (centres undefined)	–	–	–	–	–
Cc1cc(C(=O)N2CCN(c3ncccn3)CC2)cs1	–	–	–	78	–
N#Cc1ccsc1NC(=O)CN1CCN(S(=O)(=O)c2ccccc2C(F)(F)F)CC1	·	–	·	·	·
CCCC(=O)Nc1ccc(C(=O)NNC(=S)NC(=O)c2cccs2)cc1	–	–	–	–	–
CC(O)C(=O)NCCOCCOCCNC(=O)C(C)O (centres undefined)	–	–	–	65.6	–
Cn1c(=O)c(=O)n(C)c2cc(S(=O)(=O)Nc3ccc(OC(F)(F)F)cc3)ccc21	91	–	–	82	–
Cc1ccc(SCc2[nH]nc3c2C2(CCSCC2)C(C#N)=C(N)O3)cc1	–	–	–	–	–
O=[N+]([O-])c1cc(S(=O)(=O)Nc2ccccc2)ccc1-n1nnc2ccccc21	72	–	–	51	–
O=C(C(Cc1ccccc1)n1cccc1)N1CCN(c2ccccc2)CC1 (centres undefined)	–	–	–	95	–
COc1cccc(S(=O)(=O)Nc2ccc3sc(C)nc3c2)c1	95	–	–	100	–
COc1cc2c(cc1OC)CN(C(=O)CSc1nnc(C)s1)CC2	–	–	–	–	–
O=C(CSc1nnc(-c2ccco2)c(-c2ccco2)n1)Nc1ccccc1	73.0	–	–	–	–
Cc1nc(NC(=O)c2ccccc2)sc1-c1csc(Nc2ccc(Cl)cc2)n1	–	–	–	–	–
CC(C)(Oc1ccc(Br)cc1)C(=O)N1CCc2ccccc21	–	–	–	–	–
CCOCCCNC(=O)CCSc1ccc(C)cc1	·	–	·	·	·
CCOc1ccccc1C1C(C(=O)Nc2ccccc2OC)=C(C)Nc2nnnn21 (centres undefined)	51.8	–	–	88.2	–
CCC(=O)N1CCc2cc(S(=O)(=O)N3CCN(C(=O)c4ccco4)CC3)ccc21	–	–	–	–	–
O=C(CSc1nc2ccccc2n1Cc1ccccc1)N/N=C/c1ccco1	–	–	–	56	–
COc1ccccc1Nc1ncnc2ccccc12	–	–	–	–	–
Cc1ccc(N2C(=O)Nc3ccc(Br)cc3C2(O)C(=O)NCCCN(C)C)cc1C (centres undefined)	–	50	–	–	–
Cc1cc(C)c(S(C)(=O)=O)c(Sc2ccc(Cl)cc2)n1	65.3	–	–	–	–
Cc1cccc2c(SCC(=O)NCC3CCCO3)nc(-c3ccc(F)cc3)nc12 (centres undefined)	–	–	–	52	–
c1cncc(-c2nn3c(Cn4cnc5ccccc54)nnc3s2)c1	–	–	–	–	–
SMILES	CYP2C9 inh	Measles CPE	CYP2C19 act	CYP2C19 inhib	CYP2C9 activ
Cc1cc(C)nc(SCSc2nc(C)cc(C)n2)n1	–	–	–	–	–
CC(C)(C)NC(=O)CN(C(=O)CSc1nnc(COc2ccccc2)o1)c1cccc(F)c1	–	30.6	–	–	–
Cc1ccc(NC(=O)COC(=O)c2ccc3c(c2)NC(=O)C2CCCN32)cc1C (centres undefined)	–	–	–	–	–
Cc1ccc(S(=O)(=O)C2(C(=O)Nc3cccc(F)c3)CC2)cc1	–	–	–	95.4	–
O=C(CSc1nnc(Cc2cccs2)n1Cc1ccco1)Nc1ccc(Br)cc1	93.0	–	–	88.8	–
CCOC(=O)c1cc(C)n(Cc2cccc(OC)c2OC)c1C	–	–	–	–	–
COc1ccccc1N1CCN(C(=O)CCNS(=O)(=O)c2ccc(Br)s2)CC1	80.0	–	–	–	–
Cc1nc2ncnn2c(C)c1CCC(=O)Oc1ccccc1	–	–	–	–	–
O=C(O)CCN1C(=O)c2ccccc2C1=O	–	–	–	–	–

Screens: PubChem BioAssay, several laboratories
